Laboratory results: PubChem BioAssay (NCATS)
Unmarked numbers belong to inactive results. Records with an inconclusive call do not appear. Where a call stands in place of a potency, no number is given. Calls of active or inactive are those of the source. Unless noted, the call rests on the fitted dose curve; in most records, active means well fitted curve in the direction sought with a large enough effect; inconclusive means small, poorly fitted or top-dose-only effect, or another doubt; inactive means no such curve, though single readings can be large; an effect the other way counts as inactive or inconclusive.

Key:
[1] = Validation of Assay for Modulators of Lamin A Splicing (AID 1459; active means well fitted curve in the direction sought with a large enough effect in the signal ratio; the % refers to the signal ratio;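 further: cells exposed to compound for two days before reading; ratio rise marks activators and ratio drop marks inhibitors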)
Method in brief: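 S3 HeLa cells stably expressing a lamin A-EGFP splicing minigene and DsRed2 were seeded at 600 cells/well in Opti-MEM with 2% FBS, pin-dosed, and incubated 48 hrs at 37 °C, 5% CO2. Laser-scanning cytometry (488 nm) gave GFP/RFP total intensity ratio.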

[2] = target: DNA repair nuclease/redox regulator APEX1 (Homo sapiens) (UniProt P27695); experiment: qHTS Validation Assay for Inhibitors of the Human Apurinic/apyrimidinic Endonuclease 1 (APE1) (AID 1705;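 further: TAMRA fluorescence gain over two minutes as APE1 cuts a quenched THF abasic duplex; series mostly up to about 57 µM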)
Sequence of DNA repair nuclease/redox regulator APEX1 (Homo sapiens) (P27695 whole entry, looked up): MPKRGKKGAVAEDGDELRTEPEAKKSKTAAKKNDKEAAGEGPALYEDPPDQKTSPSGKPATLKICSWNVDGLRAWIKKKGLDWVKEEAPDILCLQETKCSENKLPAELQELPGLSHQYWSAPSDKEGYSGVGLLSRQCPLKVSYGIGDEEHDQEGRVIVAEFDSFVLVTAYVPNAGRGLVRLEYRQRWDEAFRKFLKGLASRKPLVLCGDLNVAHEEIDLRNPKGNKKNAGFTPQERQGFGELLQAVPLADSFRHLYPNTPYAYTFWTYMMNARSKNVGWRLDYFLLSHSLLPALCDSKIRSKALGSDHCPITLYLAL
Method in brief: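 Human APE1 was preincubated with compound for 15 min at room temperature, then 50 nM (final) THF-abasic double-stranded DNA substrate bearing 5'-TAMRA and 3'-BHQ-2 was added. Incision-driven fluorescence rise (ex 525/em 598 nm) was read kinetically.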

[3] = Counterscreen for APE1 Inhibitors: Fluorescent Dye Displacement Validation Assay (AID 1707)
Method in brief: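 Assay buffer: Tris-HCl pH7.5 with 50mM NaCl, 2 mM MgCl2, 0.01% Tween-20. Dye 250 nM, duplex 50 nM final. Readout: decrease in ThO endpoint fluorescence, 480 nm excitation, 540 nm emission.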

[4] = target: Endonuclease 4 (Escherichia coli (strain K12)) (UniProt P0A6C1); experiment: Counterscreen for APE1 Inhibitors: qHTS Validation Assay for Inhibitors of Endonuclease IV (AID 1708)
Method in brief: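 E. coli EndoIV at 2 nM final, preincubated 15 min at room temperature with compound, then 50 nM TAMRA/BHQ-2 THF abasic-site duplex added. Buffer: 50 mM Tris-HCl pH 7.5, 50 mM NaCl, 2 mM MgCl2, 1 mM DTT, 0.01% Tween-20. Kinetic fluorescence increase, third minus first read.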

[5] = qHTS for differential inhibitors of proliferation of Plasmodium falciparum line Dd2 (AID 1882); conditions: Potency: Plasmodium falciparum Dd2 proliferation inhibition; further: series mostly up to about 29 µM; nearly all actives have a fitted effect of over 65% in size
Method in brief: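 Dd2-infected erythrocytes (0.3% parasitemia, 2.5% hematocrit final) incubated with compound 72 h at 37 C, 5% CO2; lysed with saponin/Triton buffer containing SYBR Green I, incubated overnight in the dark, then read by fluorescence (485/535 nm). Normalized to 0.29 uM artemisinin and DMSO.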

[6] = qHTS for differential inhibitors of proliferation of Plasmodium falciparum line W2 (AID 1883); conditions: Potency: Plasmodium falciparum W2 proliferation inhibition;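 further: potency means the concentration at half of the fitted maximal effect; parasites grown with compound for 72 h before lysis and staining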
[7] = target: Ferritin light chain (Equus caballus) (UniProt P02791); experiment: qHTS Validation Assay for Identification of Novel General Anesthetics (AID 2323); further: series mostly up to about 77 µM
Sequence of Ferritin light chain (Equus caballus) (P02791 2-175 limits assumed): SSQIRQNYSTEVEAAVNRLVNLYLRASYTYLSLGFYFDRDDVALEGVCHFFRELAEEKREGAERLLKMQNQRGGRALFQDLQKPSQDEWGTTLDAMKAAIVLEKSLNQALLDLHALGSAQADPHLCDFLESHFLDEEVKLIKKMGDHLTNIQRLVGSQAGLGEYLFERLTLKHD
Method in brief: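 Competitive displacement of profluorescent 1-aminoanthracene (1-AMA, 50% saturated solution in PBS) from 10 uM horse-spleen apoferritin. Compounds incubated 10 min at room temperature; fluorescence read at 380 nm excitation/535 nm emission, normalized to free 1-AMA and complex, fitted with four-parameter Hill equation.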

[8] = target: ATP-dependent DNA helicase Q1 (Homo sapiens) (UniProt P46063); experiment: qHTS Validation Assay for Inhibitors of RecQ-Like Dna Helicase 1 (RECQ1) (AID 2353)
Sequence of ATP-dependent DNA helicase Q1 (Homo sapiens) (P46063 whole entry, looked up): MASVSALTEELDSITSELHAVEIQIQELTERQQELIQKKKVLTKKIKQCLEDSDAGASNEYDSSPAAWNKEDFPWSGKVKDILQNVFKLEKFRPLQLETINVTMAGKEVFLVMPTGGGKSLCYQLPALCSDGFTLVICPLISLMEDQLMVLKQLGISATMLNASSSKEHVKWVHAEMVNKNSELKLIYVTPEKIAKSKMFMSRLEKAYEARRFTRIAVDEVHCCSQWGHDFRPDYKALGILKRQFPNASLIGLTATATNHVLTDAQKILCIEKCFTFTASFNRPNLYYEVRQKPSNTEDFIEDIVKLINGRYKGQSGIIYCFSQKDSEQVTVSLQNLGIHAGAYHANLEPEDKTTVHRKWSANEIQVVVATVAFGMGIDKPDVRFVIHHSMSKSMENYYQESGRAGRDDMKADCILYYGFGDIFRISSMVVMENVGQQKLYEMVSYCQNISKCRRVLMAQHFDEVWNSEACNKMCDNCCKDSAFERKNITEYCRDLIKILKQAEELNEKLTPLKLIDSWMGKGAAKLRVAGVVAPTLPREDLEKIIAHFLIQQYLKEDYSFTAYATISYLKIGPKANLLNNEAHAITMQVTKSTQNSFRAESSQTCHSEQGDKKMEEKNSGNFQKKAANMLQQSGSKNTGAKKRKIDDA
Method in brief: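 50 nM RECQ1T1 preincubated 15 min with compound in Tris pH 8.0 buffer with MgCl2, DTT, Tween-20 and 2.5 ug/ml poly(dI-dC); started with 200 nM TAMRA/BHQ-2 forked duplex and 2 mM ATP. Unwinding read as fluorescence (525/598 nm), two reads 2 h apart.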

[9] = target: RecQ-like DNA helicase BLM (Homo sapiens) (UniProt P54132); experiment: qHTS Validation Assay for Inhibitors of Bloom's syndrome helicase (BLM) (AID 2364)
Sequence of RecQ-like DNA helicase BLM (Homo sapiens) (P54132 whole entry, looked up): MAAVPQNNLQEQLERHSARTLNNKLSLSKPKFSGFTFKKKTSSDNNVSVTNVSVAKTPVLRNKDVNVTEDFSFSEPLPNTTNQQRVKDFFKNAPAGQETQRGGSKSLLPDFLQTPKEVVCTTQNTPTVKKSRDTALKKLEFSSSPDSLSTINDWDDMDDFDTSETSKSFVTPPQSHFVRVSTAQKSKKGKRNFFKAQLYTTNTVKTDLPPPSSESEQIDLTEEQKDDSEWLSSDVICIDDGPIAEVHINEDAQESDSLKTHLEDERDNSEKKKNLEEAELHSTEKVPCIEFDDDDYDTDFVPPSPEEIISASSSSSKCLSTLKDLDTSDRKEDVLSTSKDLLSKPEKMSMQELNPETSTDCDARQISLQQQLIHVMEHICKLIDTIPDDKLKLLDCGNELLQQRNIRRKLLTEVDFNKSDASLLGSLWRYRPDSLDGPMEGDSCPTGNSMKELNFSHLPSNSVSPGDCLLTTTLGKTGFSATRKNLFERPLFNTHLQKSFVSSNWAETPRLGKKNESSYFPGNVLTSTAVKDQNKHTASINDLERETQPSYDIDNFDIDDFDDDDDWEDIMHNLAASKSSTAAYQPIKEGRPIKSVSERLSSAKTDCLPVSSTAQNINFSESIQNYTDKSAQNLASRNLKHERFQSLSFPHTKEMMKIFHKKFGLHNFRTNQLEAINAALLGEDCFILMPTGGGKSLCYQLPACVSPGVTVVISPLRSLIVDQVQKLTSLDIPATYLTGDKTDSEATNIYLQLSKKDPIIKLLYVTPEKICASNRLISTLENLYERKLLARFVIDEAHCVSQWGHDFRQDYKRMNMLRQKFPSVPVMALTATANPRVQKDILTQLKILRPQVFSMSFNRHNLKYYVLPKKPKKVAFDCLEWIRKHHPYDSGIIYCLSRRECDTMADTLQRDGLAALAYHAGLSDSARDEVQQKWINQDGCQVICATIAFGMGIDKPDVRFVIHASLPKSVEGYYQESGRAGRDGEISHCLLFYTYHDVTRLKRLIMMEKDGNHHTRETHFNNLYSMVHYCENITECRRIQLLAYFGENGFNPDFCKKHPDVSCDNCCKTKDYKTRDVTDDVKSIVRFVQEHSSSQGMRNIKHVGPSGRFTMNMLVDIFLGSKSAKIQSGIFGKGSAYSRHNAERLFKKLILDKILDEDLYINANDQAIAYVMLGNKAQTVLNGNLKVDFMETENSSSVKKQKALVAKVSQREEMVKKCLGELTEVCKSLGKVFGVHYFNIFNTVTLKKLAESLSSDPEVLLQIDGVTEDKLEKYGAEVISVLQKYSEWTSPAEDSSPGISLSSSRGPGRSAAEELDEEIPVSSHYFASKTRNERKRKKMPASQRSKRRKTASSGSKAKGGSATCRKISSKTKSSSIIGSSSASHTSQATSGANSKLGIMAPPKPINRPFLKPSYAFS
Method in brief: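 50 nM BLM preincubated 15 min at room temperature with compound in pH 8.0 Tris buffer containing 2.5 ug/ml poly(dI-dC); started with 200 nM TAMRA/BHQ-2 forked duplex and 2 mM ATP (final). Unwinding read as TAMRA fluorescence increase, two reads 2 h apart.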

[10] = Cytometric Cell-Based qHTS for Inhibitors of the mTORC1 Signaling Pathway in MEF (Tsc2-/-, p53-/-) Cells (AID 2660);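 further: percent of cells above a phospho-rpS6 to PI ratio cutoff in each well; series mostly up to about 38 µM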
Method in brief: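 Cells are plated, treated with compound for 24 hrs at 37 degree Celsius, then fixed, blocked and immunostained for phospho-rpS6 Ser235/236. Propidium iodide counterstain follows. Per-well % positive cells is derived from the PI-normalized phospho-S6 signal.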

[11] = High Content Imaging Cell-Based qHTS for Inhibitors of the mTORC1 Signaling Pathway in MEF (Tsc2-/-, p53-/-) Cells (AID 2666);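 further: percent of cells scored positive for phospho-rpS6 Ser235/236 immunostaining by imaging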
Method in brief: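 Phospho-rpS6 (Ser235/236) immunofluorescence, normalized and scored as % positive cells using rapamycin and DMSO controls, was read in empty-vector Tsc2-/-, p53-/- MEFs after 24 h compound exposure at 37 C; propidium iodide counted cells.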

[12] = High Content Imaging Cell-Based qHTS for Inhibitors of the mTORC1 Signaling Pathway in MEF Cells (AID 2667);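 further: Tsc2-/- p53-/- MEFs stably re-expressing wild-type Tsc2 exposed 24 h; series mostly up to about 38 µM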
Method in brief: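 WT MEFs (Tsc2-/-, p53-/- re-expressing Tsc2), in DMEM + 10% FBS, were treated with compound for 24 h at 37 C. Cells were then fixed and stained for phospho-rpS6 Ser235/236 with propidium iodide as cell count. Values are % positive cells, with thresholds set against rapamycin-treated cells.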

[13] = Cytometry Cell-Based qHTS for Inhibitors of the mTORC1 Signaling Pathway in MEF cells (AID 2668);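 further: Tsc2-/- p53-/- mouse embryonic fibroblasts stably re-expressing wild-type Tsc2; percent cells positive for phospho-rpS6 Ser235/236 relative to propidium iodide stain; series mostly up to about 38 µM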
Method in brief: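 WT MEFs (Tsc2-/-, p53-/- stably re-expressing WT Tsc2) in DMEM + 10% FBS received compounds 24 hrs after plating, for 24 hrs at 37 degree Celsius. Fixed cells stained with Alexa-488 anti-phospho-rpS6 Ser235/236 and propidium iodide; laser-scanning cytometry read-out.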

[14] = Validation screen for inhibitors of Lassa infection (AID 463096; calls by dose curve)
[15] = Validation screen for small molecules that induce DNA re-replication in MCF 10A normal breast cells (AID 463097); further: nearly all actives have a fitted effect of over 60% in size
Method in brief: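 Readout: Hoechst nuclear fluorescence intensity, 405 ex / 500-530 em, by scanning plate imager; re-replication scored as increase in nuclei with elevated DNA content. Cells exposed to compound 48 hr, 37 C, 5% CO2 beforehand.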

[16] = target: Ubiquitin carboxyl-terminal hydrolase 2 (Homo sapiens) (UniProt O75604); experiment: qHTS Validation Assay for Inhibitors of Ubiquitin-specific Protease USP2a Using CHOP2 as the Reporter (AID 463106)
Sequence of Ubiquitin carboxyl-terminal hydrolase 2 (Homo sapiens) (O75604 whole entry, looked up): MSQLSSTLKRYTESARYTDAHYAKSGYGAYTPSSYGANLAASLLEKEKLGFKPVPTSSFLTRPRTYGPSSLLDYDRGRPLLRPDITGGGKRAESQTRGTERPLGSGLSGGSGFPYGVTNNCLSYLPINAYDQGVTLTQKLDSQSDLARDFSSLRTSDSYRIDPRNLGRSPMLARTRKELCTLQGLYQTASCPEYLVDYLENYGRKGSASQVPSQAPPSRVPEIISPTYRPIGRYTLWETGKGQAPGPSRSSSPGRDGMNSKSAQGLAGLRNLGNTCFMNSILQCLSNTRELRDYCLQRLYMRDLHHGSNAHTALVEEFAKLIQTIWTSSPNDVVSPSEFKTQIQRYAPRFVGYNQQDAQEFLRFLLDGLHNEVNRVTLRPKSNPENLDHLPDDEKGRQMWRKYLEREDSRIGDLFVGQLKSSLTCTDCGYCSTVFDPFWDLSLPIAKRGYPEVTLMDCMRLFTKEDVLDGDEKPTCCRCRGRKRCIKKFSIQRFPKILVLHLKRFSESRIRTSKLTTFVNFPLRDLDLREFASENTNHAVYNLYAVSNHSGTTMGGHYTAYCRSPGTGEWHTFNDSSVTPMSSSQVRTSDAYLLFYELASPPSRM
Method in brief: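 USP2 core (10 nM final) was preincubated with compound 30 min at RT in pH 8.0 Tris/CaCl2/beta-ME/CHAPS buffer. Ub-CHOP2 and reporter substrate (25 nM final each) were then added, with fluorescence (Ex 485/Em 531) read after 60 min. Data were normalized to NEM full inhibition and fitted to concentration-response curves.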

[17] = target: DNA polymerase III PolC-type (Bacillus subtilis (strain 168)) (UniProt P13267); experiment: qHTS Validation Assay for the Inhibitors of DNA Replication in Gram-Positive Bacteria (AID 485295);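 further: PicoGreen fluorescence of double-stranded DNA made on primed circular M13 template; series mostly up to about 57 µM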
Sequence of DNA polymerase III PolC-type (Bacillus subtilis (strain 168)) (P13267 whole entry, looked up): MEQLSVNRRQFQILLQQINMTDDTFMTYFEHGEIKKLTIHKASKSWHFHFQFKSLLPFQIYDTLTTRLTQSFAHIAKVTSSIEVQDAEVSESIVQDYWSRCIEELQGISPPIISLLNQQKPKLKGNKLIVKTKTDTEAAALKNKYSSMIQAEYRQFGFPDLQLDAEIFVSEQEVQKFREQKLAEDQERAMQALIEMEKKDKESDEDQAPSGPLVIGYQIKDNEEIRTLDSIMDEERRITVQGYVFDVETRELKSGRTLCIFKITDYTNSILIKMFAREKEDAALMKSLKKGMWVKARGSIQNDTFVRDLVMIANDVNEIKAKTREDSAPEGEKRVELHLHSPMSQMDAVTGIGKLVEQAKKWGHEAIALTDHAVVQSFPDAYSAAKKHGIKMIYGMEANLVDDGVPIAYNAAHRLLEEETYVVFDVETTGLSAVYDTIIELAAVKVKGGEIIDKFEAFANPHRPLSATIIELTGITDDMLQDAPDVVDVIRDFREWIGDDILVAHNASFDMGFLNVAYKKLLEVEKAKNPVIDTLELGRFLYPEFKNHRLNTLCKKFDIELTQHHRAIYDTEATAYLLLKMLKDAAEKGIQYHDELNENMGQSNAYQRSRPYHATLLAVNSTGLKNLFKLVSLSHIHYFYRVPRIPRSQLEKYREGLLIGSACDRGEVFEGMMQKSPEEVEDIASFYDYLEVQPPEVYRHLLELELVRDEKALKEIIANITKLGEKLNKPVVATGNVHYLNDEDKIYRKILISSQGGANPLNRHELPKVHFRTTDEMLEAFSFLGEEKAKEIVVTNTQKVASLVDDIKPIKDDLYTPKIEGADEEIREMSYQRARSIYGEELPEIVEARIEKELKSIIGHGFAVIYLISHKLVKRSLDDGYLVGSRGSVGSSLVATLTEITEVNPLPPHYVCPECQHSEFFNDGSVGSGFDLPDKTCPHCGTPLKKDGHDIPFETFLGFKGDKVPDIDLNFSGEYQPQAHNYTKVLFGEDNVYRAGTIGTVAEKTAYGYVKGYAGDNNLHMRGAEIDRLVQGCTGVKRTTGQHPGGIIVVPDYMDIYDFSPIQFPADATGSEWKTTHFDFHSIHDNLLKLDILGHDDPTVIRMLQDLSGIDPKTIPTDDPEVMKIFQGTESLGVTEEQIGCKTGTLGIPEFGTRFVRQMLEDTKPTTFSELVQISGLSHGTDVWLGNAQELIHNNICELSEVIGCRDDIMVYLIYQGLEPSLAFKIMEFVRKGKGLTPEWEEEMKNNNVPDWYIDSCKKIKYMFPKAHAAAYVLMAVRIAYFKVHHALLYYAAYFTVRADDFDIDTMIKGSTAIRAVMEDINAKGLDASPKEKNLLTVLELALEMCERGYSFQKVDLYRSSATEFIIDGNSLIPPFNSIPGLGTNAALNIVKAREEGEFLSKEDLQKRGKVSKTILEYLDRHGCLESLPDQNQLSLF
Method in brief: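 Reconstituted B. subtilis holoenzyme (Pol III, beta clamp, SSB, primase) was preincubated with compound at room temperature, then given single-stranded circular M13Gori plus dNTPs and NTPs. EDTA-containing PicoGreen stopped the reaction, and dsDNA product was read by fluorescence.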

[18] = target: Tumor susceptibility gene 101 protein (Homo sapiens) (UniProt Q99816); experiment: qHTS Validation Assay for Iinhibitors of HIV-1 Budding by Blocking the Interaction of PTAP/TSG101 (AID 485342; calls by dose curve)
Sequence of Tumor susceptibility gene 101 protein (Homo sapiens) (Q99816 whole entry, looked up, the tested form may be a part): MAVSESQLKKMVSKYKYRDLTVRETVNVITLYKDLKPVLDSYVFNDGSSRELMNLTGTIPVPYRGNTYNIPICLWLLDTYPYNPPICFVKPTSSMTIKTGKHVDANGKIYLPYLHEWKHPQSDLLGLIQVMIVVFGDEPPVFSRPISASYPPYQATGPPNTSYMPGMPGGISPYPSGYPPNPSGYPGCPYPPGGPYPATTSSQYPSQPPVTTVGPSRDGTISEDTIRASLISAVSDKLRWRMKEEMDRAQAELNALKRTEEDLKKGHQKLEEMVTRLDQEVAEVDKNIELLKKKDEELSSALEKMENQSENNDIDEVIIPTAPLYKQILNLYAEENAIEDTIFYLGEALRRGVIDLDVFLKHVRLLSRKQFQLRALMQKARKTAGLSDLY
Method in brief: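 Tsg101 binding domain (10 uM final) in pH 7.5 HEPES/NaCl/Tween 20/EDTA/TCEP buffer was mixed with pin-transferred compounds, then FITC-labeled PTAP peptide (50 nM final) was added; after 20 min at r.t., fluorescence polarization was read.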

Compound: O=[N+]([O-])c1ccc(O[C@@H]2O[C@H](CO)[C@@H](O)[C@H](O)[C@H]2F)c([N+](=O)[O-])c1
- outcome [1]: inactive
- Potency [2]: inactive
- Potency [3]: inactive
- outcome [4]: inactive
- Potency [5]: inactive
- Potency [6]: 11.2 µM (active)
- outcome [7]: inactive
- Potency [8]: inactive
- Potency [9]: inactive
- outcome [10]: inactive
- Potency [11]: inactive
- Potency [12]: inactive
- Potency [13]: inactive
- Potency [14]: inactive
- Potency [15]: inactive
- Potency [16]: inactive
- Potency [17]: inactive
- outcome [18]: inactive
